{
  "source": "PubChem BioAssay (NCI)",
  "note": "Where “and” joins values, the source holds several entries; their conditions need not be identical. Identical values can stand only once. The panel holds about 83,000 compounds, 20% with a hit somewhere; the sample as a whole holds those more often.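 How to read the values: 0–100, growth inhibition (40 = 60% inhibited); 0, no net growth; -100 to 0, cell death (-40 = 40% of starting cells died; -100 = all dead).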 Calls of active or inactive are those of the source. How the source made its calls: active means growth percent below 10; inactive means the rest.",
  "data": [
    {"system": "MDA-MB-468 breast", "test": "NCI-60 one-dose screen, 48 h (100 = growth as untreated, 0 = no growth, -100 = all killed)", "conditions": "10 µM unless noted", "values": [
      {"molecule": "COc1cc(-c2nc3sc4c(c3c(=O)[nH]2)CCCCCC4)cc(OC)c1OC", "growth": "20% (inactive)"},
      {"molecule": "c1ccc(-c2ccc(-c3ccccc3)[nH]2)cc1", "growth": "70.1% (inactive)"},
      {"molecule": "CCCCCCCSc1ncnc2[nH]ncc12", "growth": "68.8% (inactive)"},
      {"molecule": "CC(=O)Oc1ccc(/C(=C(\\C)c2ccc(Cl)cc2)c2ccc(OCCN3CCCCC3)cc2)cc1", "growth": "-25% (active)"},
      {"molecule": "Cc1ccc(C2=Nc3c(N)ncnc3NC(c3cccc(Nc4ccnc5cc(C(F)(F)F)ccc45)c3)C2)cc1", "note": "(stereo not given)", "growth": "24.8% (inactive)"},
      {"molecule": "O=C(C(=O)N1CCCCC1)c1ccc(OC2OC(CO)C(O)C(O)C2O)cc1", "note": "(stereo not given)", "growth": "100% (inactive)"},
      {"molecule": "CCN1CCN(c2nc(NCCCNc3ccnc4cc(Cl)ccc34)c3ccccc3n2)CC1", "growth": "29.1% (inactive)"},
      {"molecule": "COc1cc(N2C(=O)c3nccnc3C2=O)cc(OC)c1OC", "growth": "115% (inactive)"},
      {"molecule": "COCCCNC(=O)c1nnn2c1nc(N)c1cc(Cl)ccc12", "growth": "88.6% (inactive)"},
      {"molecule": "CCOC(=O)Nc1ccc2c(c1)/C(=N\\NC(=S)NC)c1ccccc1-2", "growth": "86.8% (inactive)"},
      {"molecule": "CC(=O)N(N=Nc1ccccc1)c1cccc2ccccc12", "growth": "84.7% (inactive)"},
      {"molecule": "Clc1ccccc1Nc1nnc(-c2ccncc2)s1", "growth": "110% (inactive)"},
      {"molecule": "O=c1c2cc(F)ccc2sc2c(NCCN3CCCC3)nc3ccccc3c12", "growth": "65.8% (inactive)"},
      {"molecule": "COc1ccc(C/C(C)=C(\\c2ccc(O)cc2)c2ccc(OCCN3CCCC3)cc2)cc1", "growth": "124% (inactive)"},
      {"molecule": "Nc1cc(O)cc(O)c1", "growth": "107% (inactive)"},
      {"molecule": "CCCCNCCCN(CCCC)CCCNCCCC", "growth": "94.2% (inactive)"},
      {"molecule": "O=[N+]([O-])c1ccc(N=Nc2c(Cl)cc(O)cc2Cl)cc1", "growth": "-11.7% (active)"},
      {"molecule": "O=c1oc2ccccc2cc1-c1cc(-c2ccc(-c3cc(-c4cc5ccccc5oc4=O)nc(-c4cc5ccccc5oc4=O)c3)cc2)cc(-c2cc3ccccc3oc2=O)n1", "growth": "84.3% (inactive)"},
      {"molecule": "COc1ccc(-c2cc(Cc3cccs3)c(=O)n(Cn3cncn3)n2)cc1", "growth": "102% (inactive)"},
      {"molecule": "Cc1ccc(Nc2oc(-c3ccccc3)nc2[P+](c2ccccc2)(c2ccccc2)c2ccccc2)cc1", "growth": "-77.1% (active)"},
      {"molecule": "C=C1C(=O)O[C@H]2[C@H]1CC/C(Cn1cc(CCC)nn1)=C\\CC[C@@]1(C)O[C@@H]21", "growth": "-31.7% (active)"},
      {"molecule": "CC1(C)CC(=O)c2c(ccc(C(=O)C[C@H](N)CO)c2N)O1", "growth": "3.17% (active)"},
      {"molecule": "CNC(C)=O", "growth": "102% (inactive)"},
      {"molecule": "O=C1/C(=C/c2ccc(O)cc2)Oc2ccc(Cl)cc21", "growth": "131% (inactive)"},
      {"molecule": "O=C(/C(=C\\c1c(-c2ccccc2)[nH]c2ccccc12)S(=O)(=O)c1ccccc1)c1ccccc1", "growth": "32.9% (inactive)"},
      {"molecule": "CCCCn1c(C)nc2cc(Nc3nc(Cl)nc4nc[nH]c34)ccc21", "growth": "44.3% (inactive)"},
      {"molecule": "CN(C)c1ccc(/C=N/NC(=O)COc2cc(=O)n(C)c3ccccc23)cc1", "growth": "105% (inactive)"},
      {"molecule": "CCNC(=O)Oc1ccc(/C(=C(/C)Cc2ccc(OC)cc2)c2ccc(OCCN3CCCC3)cc2)cc1", "growth": "61.9% (inactive)"},
      {"molecule": "COC(=O)/C=C1\\S/C(=N\\NC(=O)c2cc3ccc2/C=C\\c2ccc(cc2)/C=C\\3)N(Cc2ccccc2)C1=O", "growth": "21.1% (inactive)"},
      {"molecule": "O=C(CSc1ccc(-c2nc3ccccc3[nH]2)cn1)N1CCN(c2ccccc2F)CC1", "growth": "53.1% (inactive)"},
      {"molecule": "COCCCNCC(=O)Nc1c(C)cccc1C", "growth": "112% (inactive)"},
      {"molecule": "Nc1ccc(-c2nnc(SCc3ccc(O)c4ncccc34)o2)cc1", "growth": "-20.7% (active)"},
      {"molecule": "CN1CCN(C(=S)S)CC1", "growth": "119% (inactive)"},
      {"molecule": "CCn1c(SCC(=O)c2ccc(Br)cc2)nnc1-c1ccncc1", "growth": "108% (inactive)"},
      {"molecule": "S=c1cc(S)c2cc(Br)ccc2[nH]1", "growth": "104% (inactive)"},
      {"molecule": "O=c1[nH]c2cc(Cl)ccc2n1C1CCN(c2ccc3nnc(Cl)n3n2)CC1", "growth": "85.3% (inactive)"},
      {"molecule": "CC(C)C1CCCCC1O", "note": "(stereo not given)", "growth": "107% (inactive)"},
      {"molecule": "O=[N+]([O-])c1cccc2ccc(N/N=C/c3ccccc3O)nc12", "growth": "4.06% (active) and 89.3% (inactive)"},
      {"molecule": "Cc1nnc(/N=C2\\NC(=O)/C(=C/C=C/c3ccccc3)S2)s1", "growth": "53% (inactive)"},
      {"molecule": "COC(=O)/C(CCC=C(C)C)=C1\\[C@@H](OC(C)=O)C[C@@]2(C)[C@H]1CC(=O)[C@H]1[C@@]3(C)CC[C@H](NCc4ccccc4)[C@@H](C)[C@@H]3CC[C@@]12C", "growth": "87.2% (inactive)"}
    ]}
  ]
}
